Data taken from the supplement of paper PMC6555819.

The sequences below were run on THRa:RXRa (NR concentration 90 nM, RXRa partner concentration 90 nM) (assay: PBM binding z-score (relative to random genomic background probes); higher = stronger binding; sequences stand for … in GC…GCGATTGACAGCGTAGAATGAAGG).
Summary of the method: (§1)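 Custom Agilent 4×180K protein-binding microarrays carried double-stranded probes. Their 34-nt variable regions held direct-repeat seeds, single-nucleotide variants, half-site ablations and random human genomic background sequences. Arrays were incubated 1 h with ligand-free nuclear receptor dimers in PBS pH 7.4, 2% milk, 0.02% Triton X-100, 1 mM DTT, 0.2 mg/mL BSA and 0.4 mg/ml salmon testes DNA. Antibodies against each partner (one per run) detected binding, and scanned fluorescence was regression-normalized. Binding z-scores use random background probes as reference.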

Sequence	PBM binding z-score
AGAATGAGGTTATACGTAGATCATGGAAGAAAGT	2.42
ACTCGGAGGACAAAGGTCCGAGCTACGCCAGTGA	0.646
TGAATGAGGTTGTAAGATCAGGGAACGTTGCAAA	0.192
TCTTGTAGATCAACAGGAGGTTTAGAAAGATCGA	-0.426
CAAACTAGTTCACGAAAGGTCAAAGTCGAATGAC	4.5
GCTCGGAGAACAAGGTCAGAGCTTTGTCCGTAGA	2.58
TTACCAAGCTGAAGGTCGTTGATCCCTCTGTAGA	0.571
ACTAGTTGGTCAGCTGAGGTCACACATAATTCGG	4.88
TCTAGCAGGCCAGAGGGTCTCTCAAGAGGTACGG	-1.48
AGAACGAAGGCACGCTGAGTTGATAGCAGAGTAG	-0.717
ACTATTAGTTGACTTAGGGCAACCTATACGACGC	1.72
GGAACGAGGGCATACGAGTTGATAGCATGGCGAT	2.92
AGAATGAGGTTACCAAAGATCAGGCAAACGCTTG	2.84
GGAGCGAGGGCAAAGTTGATAGCATCTGTCGACG	0.838
TTACCAAGGTGAGCTGAGGTCGTTGGTCCAACTC	4.45
TCTTGTAGATCAGCAGGTTAAGAATGCTGGCCAA	0.0436
CCGACTTGGGCAAGGTTACCATAACGCACAGCCA	1.17
CTCGAAAGGTCGCTTGAGGTGAGTATACGGATAA	5.16
TCTTGTAAATCAAGCAGGTTAAGAAAGCCTGAGT	0.147
TCTCGGAGGACACGAAGGTGAGAGCTTTCCAGAG	1.48

Sequence	PBM binding z-score
CCTACAGGGCCAAAAAGGTCATTGATGCCGATAA	3.21
AGAATGAGGTTATACGTAGAGCAGGGAAGAAAGT	2.19
GGAACGAGGGCATTCGAGTTGATAGCCTGGCGAT	3.25
CCTGCTAGGTCAATTGTCAGCTAAAGCAGCTCGC	2.02
ATCTCTAGGTAGAAGTTCAGTGAATCCCGAGGAT	0.355
TCGAGTAGGTTAGGGGCATTCACAATGGCGTCGA	1.06
TCATATAGGTTATACAGGTGAAAGTCGGCATCTA	1.92
ACAGACAGGTGATGAAGGTAACTCACGCTATCAT	0.491
CCTACTGGGCCCAAGGTCATTGATTCCAATGCTC	3.22
ACAGACAGGTGATGAAGGTAATTCAGGCTATCAT	0.514
AGAACGAGGGCACGCTGACTTGATAGCAGAGTAG	1.76
ATATCTAGGTAAAGATAGTTCAGTGAATGCAAAT	0.642
GCTGCAAGGTCAGGTTGGTCAGCTAACGGGTACG	3.26
GTACCAAGGTGAATAGGTCGTTGTTGAGTAGGCG	1.81
TAGCTTAGGTCAGATCGGGCCAGTATACGCTATA	4.3
GATACAGGGTCAGCTAGAGGCCGGAGTATGGAAA	2.7
ATCTCTAGTTAAGACTCAGTTCAGTGAAGAACGC	0.594
GCTAGCAGGCCATTCGGGTCACTCAATGACGGGC	3.09
AGCTCTAGGTAACCAAGTTCAGTGAATGCCGAAC	1.14

These sequences were tested on THRa homodimer (NR concentration 90 nM) in the same assay as above.
Summary of the method: as §1

Sequence	PBM binding z-score
AGAATGAGGTTATACGTAGATCATGGAAGAAAGT	0.532
ACTCGGAGGACAAAGGTCCGAGCTACGCCAGTGA	-0.259
TGAATGAGGTTGTAAGATCAGGGAACGTTGCAAA	-0.364
TCTTGTAGATCAACAGGAGGTTTAGAAAGATCGA	-0.597
CAAACTAGTTCACGAAAGGTCAAAGTCGAATGAC	1.16
GCTCGGAGAACAAGGTCAGAGCTTTGTCCGTAGA	0.95
TTACCAAGCTGAAGGTCGTTGATCCCTCTGTAGA	-0.583
ACTAGTTGGTCAGCTGAGGTCACACATAATTCGG	5.2
TCTAGCAGGCCAGAGGGTCTCTCAAGAGGTACGG	-0.98
AGAACGAAGGCACGCTGAGTTGATAGCAGAGTAG	-1.12
ACTATTAGTTGACTTAGGGCAACCTATACGACGC	0.279
GGAACGAGGGCATACGAGTTGATAGCATGGCGAT	-0.328
AGAATGAGGTTACCAAAGATCAGGCAAACGCTTG	0.538
GGAGCGAGGGCAAAGTTGATAGCATCTGTCGACG	-0.34
TTACCAAGGTGAGCTGAGGTCGTTGGTCCAACTC	2.2
TCTTGTAGATCAGCAGGTTAAGAATGCTGGCCAA	-0.197
CCGACTTGGGCAAGGTTACCATAACGCACAGCCA	0.449
CTCGAAAGGTCGCTTGAGGTGAGTATACGGATAA	1.09
TCTTGTAAATCAAGCAGGTTAAGAAAGCCTGAGT	-0.571
TCTCGGAGGACACGAAGGTGAGAGCTTTCCAGAG	0.357

Sequence	PBM binding z-score
CCTACAGGGCCAAAAAGGTCATTGATGCCGATAA	0.419
AGAATGAGGTTATACGTAGAGCAGGGAAGAAAGT	0.488
GGAACGAGGGCATTCGAGTTGATAGCCTGGCGAT	-0.752
CCTGCTAGGTCAATTGTCAGCTAAAGCAGCTCGC	0.418
ATCTCTAGGTAGAAGTTCAGTGAATCCCGAGGAT	-0.305
TCGAGTAGGTTAGGGGCATTCACAATGGCGTCGA	0.276
TCATATAGGTTATACAGGTGAAAGTCGGCATCTA	0.477
ACAGACAGGTGATGAAGGTAACTCACGCTATCAT	-0.113
CCTACTGGGCCCAAGGTCATTGATTCCAATGCTC	2.76
ACAGACAGGTGATGAAGGTAATTCAGGCTATCAT	0.165
AGAACGAGGGCACGCTGACTTGATAGCAGAGTAG	-0.184
ATATCTAGGTAAAGATAGTTCAGTGAATGCAAAT	-0.33
GCTGCAAGGTCAGGTTGGTCAGCTAACGGGTACG	1.48
GTACCAAGGTGAATAGGTCGTTGTTGAGTAGGCG	0.601
TAGCTTAGGTCAGATCGGGCCAGTATACGCTATA	0.376
GATACAGGGTCAGCTAGAGGCCGGAGTATGGAAA	0.265
ATCTCTAGTTAAGACTCAGTTCAGTGAAGAACGC	0.6
GCTAGCAGGCCATTCGGGTCACTCAATGACGGGC	1.75
AGCTCTAGGTAACCAAGTTCAGTGAATGCCGAAC	0.629
